Reference: PubChem BioAssay (NCI)
This is part of a sample that, as a whole, favours compounds with a hit. Of some 79,000 tested, about 15% had one in any assay. Values without a mark were called inactive. Calls of active or inactive are those of the source. Rule as the data show it: active = growth inhibition above about 70%; inactive = the rest.

Legend:
[1] = NCI Yeast Anticancer Drug Screen. Data for the rad50 strain (AID 155);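 also: 0% = growth of vehicle-only cultures of the same strain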; conditions: S. cerevisiae rad50 strain growth inhibition, hits give high values
Procedure, shortened: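 Readout: growth inhibition relative to vehicle-treated cultures. Compound exposure was carried out in a genetically defined yeast strain deficient in DNA damage repair.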

[2] = NCI Yeast Anticancer Drug Screen. Data for the mec2-1 strain (AID 157); conditions: S. cerevisiae mec2-1 strain, hits give high values
Procedure, shortened: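 mec2-1 yeast strain, carrying an alteration in DNA damage repair or cell cycle control, was exposed to compounds; growth inhibition was measured relative to vehicle-treated controls.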

[3] = NCI Yeast Anticancer Drug Screen. Data for the sgs1 mgt1 strain (AID 161);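 also: 0% = growth of cultures given vehicle only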; conditions: S. cerevisiae sgs1 mgt1 strain, hits give high values
Procedure, shortened: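 Yeast cells carrying a defined DNA-repair defect were exposed to test compounds. Growth inhibition was measured relative to vehicle-treated controls.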

[4] = NCI Yeast Anticancer Drug Screen. Data for the cln2 rad14 strain (AID 165);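 also: 0% = growth equal to vehicle treated cultures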; conditions: S. cerevisiae cln2 rad14 strain, hits give high values
Procedure, shortened: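 Yeast carrying cln2 and rad14 alterations (cell cycle control and DNA damage repair) were exposed to compounds. Growth inhibition was measured against vehicle-treated controls.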

[5] = NCI Yeast Anticancer Drug Screen. Data for the bub3 strain (AID 167); conditions: S. cerevisiae bub3 mutant strain, hits give high values
Procedure, shortened: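 Readout: yeast growth inhibition, expressed relative to vehicle-only wells. The test organism is a mutant strain from a panel with lesions in DNA repair or checkpoint genes.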

[6] = NCI Yeast Anticancer Drug Screen. Data for the mlh1 rad18 strain (AID 175); conditions: S. cerevisiae mlh1 rad18 strain growth inhibition, hits give high values
Procedure, shortened: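 Growth inhibition of the yeast strain was measured after compound exposure and expressed relative to vehicle-treated controls. The strain carries defined defects in DNA damage repair.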

[7] = at 5.0 µM (retest, dose inferred, filed as 0.5)
[8] = at 50.0 µM (retest, dose inferred, filed as 5.0)

Compound | growth inhibition [1, 7] | growth inhibition [1, 8] | growth inhibition ([1]; at 50.0 µM) | growth inhibition [2, 7] | growth inhibition [2, 8] | growth inhibition ([2]; at 50.0 µM) | growth inhibition [3, 7] | growth inhibition [3, 8] | growth inhibition ([3]; at 50.0 µM) | growth inhibition [4, 7] | growth inhibition [4, 8] | growth inhibition ([4]; at 50.0 µM) | growth inhibition [5, 7] | growth inhibition [5, 8] | growth inhibition ([5]; at 50.0 µM) | growth inhibition [6, 7] | growth inhibition [6, 8] | growth inhibition ([6]; at 50.0 µM)
Clc1ccc(Cl)c(SCCCN2CCNCC2)c1 | 36% | 65% | 79.7% (active) | 0% | 32% | 48.2% | 35% | 65% | 54.2% | 6% | 39% | 40% | 18% | 59% | 82.4% (active) | 23% | 43% | 74.4% (active)
COc1ccc(C2CC(=O)CC(=O)C2)cc1 | -6% | -23% | 65.2% | 5% | -8% | 10.1% | -7% | 2% | 32.5% | -64% | -20% | -3.35% | -25% | -15% | 16% | -12% | 0% | 55.5%
CC(C)C[NH-].CC(C)C[NH-].[Cl][Pt+2]([Cl])([Cl])[Cl] | 72% (active) | 98% (active) | 85.2% (active) | 46% | 99% (active) | 91.5% (active) | 70% (active) | 99% (active) | 89.2% (active) | 53% | 99% (active) | 83.5% (active) | 70% (active) | 99% (active) | 89.5% (active) | 66% | 98% (active) | 87.8% (active)
O=C1Nc2ccccc2C(=O)C1(Cc1ccccc1)C(=O)c1ccccc1 (stereo not given) | 14% | 26% | 97% (active) | -1% | -9% | 97.2% (active) | 11% | 25% | 97.5% (active) | -1% | 10% | 97.5% (active) | 11% | 12% | 97.5% (active) | 4% | 33% | 97.4% (active)
Cc1nn(-c2ccc(Cl)cc2)c2nc(N)nc(N)c12 | 3% | 0% | 30.2% | -3% | 11% | 30.6% | 2% | -2% | 34.4% | -5% | -6% | 62.6% | -1% | 0% | 21.2% | 0% | 9% | 45.4%
O=C(O)c1cc(-c2ccc3c(c2)Nc2ccccc2S3)nc2ccc(F)cc12 | 16% | 98% (active) | 99% (active) | -40% | 98% (active) | 99.1% (active) | 12% | 99% (active) | 98.8% (active) | 22% | 97% (active) | 98.7% (active) | 33% | 97% (active) | 98% (active) | 18% | 96% (active) | 98.7% (active)
N#CC(=C1C=CC(=NO)C=C1)c1cccc2ccccc12 | 36% | 91% (active) | 93.2% (active) | 15% | 94% (active) | 95.5% (active) | 39% | 92% (active) | 93.1% (active) | 3% | 91% (active) | 90.2% (active) | 5% | 91% (active) | 96.2% (active) | 28% | 91% (active) | 87.8% (active)
S=C(NCc1ccccc1)N/N=C/c1ccccn1 | -22% | 65% | 20.6% | 9% | 57% | 17.4% | -9% | 60% | 49.8% | 23% | 83% (active) | 62% | -22% | 72% (active) | 63.9% | 0% | 51% | 42.7%
O=c1[nH]n(CCc2ccccn2)c(=O)c(Cl)c1Cl | -5% | -5% | 9.25% | -9% | -1% | 1.95% | -3% | -26% | 12.4% | 2% | 6% | -6.2% | 2% | 7% | -11.2% | -17% | 13% | -17.2%
CC(O)C1CCCC[N+]1(C)C (stereo not given) | 1% | -3% | 0.05% | 5% | 8% | -6.9% | -1% | -36% | 51.5% | -5% | -6% | -7.6% | -11% | -8% | 9.45% | -17% | -3% | -18.6%
COc1ccc2cc(CNCCCCCCCCNCc3ccc4cc(OC)ccc4c3)ccc2c1 | 22% | 99% (active) | 97.7% (active) | 6% | 100% (active) | 97.2% (active) | 19% | 99% (active) | 95.1% (active) | 9% | 99% (active) | 94.5% (active) | 9% | 100% (active) | 93.7% (active) | 31% | 99% (active) | 97.2% (active)
O=C(C[n+]1ccccc1Cl)c1ccc(F)cc1 | -3% | 99% (active) | -8% | -1% | 100% (active) | -0.8% | -1% | 99% (active) | 11.7% | -3% | 99% (active) | 79.5% (active) | 4% | 99% (active) | 1.45% | -1% | 99% (active) | -12%
OC1(c2ccccc2)CCC2CCCCC2C1 (stereo not given) | 3% | 32% | 94.4% (active) | -4% | 52% | 96.5% (active) | 2% | 69% | 90.5% (active) | -10% | 8% | 89.5% (active) | 4% | 49% | 88.5% (active) | -14% | 63% | 81.2% (active)
O=C1C2C3C=CC(C3)C2C(=NS(=O)(=O)c2ccccc2)C2C3C=CC(C3)C12 (stereo not given) | -33% | 9% | 84.7% (active) | -2% | 0% | 89.8% (active) | 3% | 14% | 91.4% (active) | -1% | -3% | 22.1% | -2% | 4% | 53% | 28% | 12% | 72.5% (active)
CCCCCCCCCCCCNC(=O)NCC(OCC)OCC | -3% | 96% (active) | 89.3% (active) | 2% | 97% (active) | 91.5% (active) | 13% | 95% (active) | 92.3% (active) | 28% | 95% (active) | 83.3% (active) | 12% | 97% (active) | 91.8% (active) | -19% | 96% (active) | 90.3% (active)
O=C(O)CC1c2ccc3ccccc3c2CCC1c1ccccc1 (stereo not given) | 74% (active) | 99% (active) | 99.6% (active) | 44% | 99% (active) | 99.6% (active) | 68% | 99% (active) | 99.7% (active) | 34% | 99% (active) | 99.5% (active) | 30% | 99% (active) | 99.5% (active) | 78% (active) | 99% (active) | 99.5% (active)
CC(C)c1cc(C(=O)[O-])c(O)c(C(C)C)c1.CC(C)c1cc(C(=O)[O-])c(O)c(C(C)C)c1.CC(C)c1cc(C(=O)[O-])c(O)c(C(C)C)c1.CC(C)c1cc(C(=O)[O-])c(O)c(C(C)C)c1.CC(C)c1cc(C(=O)[O-])c(O)c(C(C)C)c1.CC(C)c1cc(C(=O)[O-])c(O)c(C(C)C)c1.[Cu+2].[Mn+2].[Mn+2] | 40% | 63% | 43.5% | 38% | 57% | 50.5% | 31% | 70% (active) | 44.5% | 34% | 53% | 50.7% | 37% | 66% | 55% | 39% | 66% | 82.1% (active)
COc1ccc(C2Oc3ccc(Cl)cc3C=C2[N+](=O)[O-])cc1 (stereo not given) | 99% (active) | 93% (active) | 80.4% (active) | 99% (active) | 95% (active) | 87.1% (active) | 99% (active) | 95% (active) | 82.5% (active) | 99% (active) | 93% (active) | 83.2% (active) | 99% (active) | 94% (active) | 84.4% (active) | 99% (active) | 95% (active) | 79% (active)
CCCCNC(=O)OCCN=C1c2ccccc2C(Br)C(Br)c2ccccc21 (stereo not given) | 5% | 37% | 98.4% (active) | 2% | 23% | 98.5% (active) | -5% | 21% | 97.3% (active) | 7% | 20% | 97.8% (active) | 9% | 28% | 97.8% (active) | 13% | 74% (active) | 98.5% (active)
CC(=O)OC(OC(C)=O)c1ccc([N+](=O)[O-])s1 | -77% | 100% (active) | 99.4% (active) | -18% | 100% (active) | 99.4% (active) | 10% | 100% (active) | 99.5% (active) | 1% | 99% (active) | 99.1% (active) | -7% | 100% (active) | 99.5% (active) | 19% | 100% (active) | 99.5% (active)
